Pf apPOL inh: Pf-apPOL inhibitors, biochemical, fluorescence. Plasmodium falciparum apicoplast DNA polymerase (apPOL). hit rate 0.25% among 210,000. Recombinant Pf-apPOL, molecular beacon fluorescence, 1.5 h. inhibition, % at 10 µM
mHTT CaM bind: mutant huntingtin-calmodulin interaction inhibitors – biochemical, AlphaScreen, primary screen. P42858. AlphaScreen His-mHTT/GST-CaM binding, luminescence. inhibition, % at 15 µM. hit rate 3.6% among 190,000
Of the large screens only hits and unclear results are named; the others gave an inactive call; ! = not confirmed by another sample. The entries come from a sample that favours hits as a whole. Rule as the data show it: active = inhibition above about 50%; inactive = the rest.

CC1c2cccn2CCN1C(=O)Nc1ccc(F)cc1F (stereo not drawn)	none
CCOc1ccccc1/C=C1\C(=O)Nc2ccc(F)cc21	mHTT CaM bind 96
COc1ccc2c(c1)c(=O)oc1cc3occ(-c4ccc(Cl)cc4)c3cc12	none
COc1ccc(-c2noc(C3CCCN3C(=O)c3sccc3C)n2)cc1 (stereo not drawn)	none
COCCN1CC(C(=O)NCc2ccccc2OC)CC1=O (stereo not drawn)	none
O=c1cc(CO)oc(C(Nc2ncccn2)c2ccc(F)cc2)c1O (stereo not drawn)	none
Cn1nccc1C(=O)N1CCC(c2nc(C3CC3)n[nH]2)CC1	none
Cc1cc2c(cc(C(=O)N3CCN(C)CC3)n2Cc2cccc(F)c2)s1	mHTT CaM bind 56
Cc1cc(N2CCN(C)CC2)nc2ccc(NC(=O)/C=C/c3ccc4c(c3)OCO4)cc12	mHTT CaM bind 51.0
Cc1ccc(S(=O)(=O)N2CCc3nc[nH]c3C2)cc1C	none
CC(C)CSC1=NSC2=NC(=O)/C(=C\c3ccc([N+](=O)[O-])o3)C(=N)N12	mHTT CaM bind 79.0
CCN1CCCn2cc(S(=O)(=O)Nc3cc(F)ccc3C)cc2C1=O	none
c1cn(CCCNc2ncnc3nc[nH]c23)cn1	none
O=C(Cc1cccs1)Nc1nnc(C2CC(=O)N(c3ccccc3)C2)o1 (stereo not drawn)	mHTT CaM bind 59.5
O=C(Nc1ccc(F)cc1)N1CC2CCCN2c2ccccc21 (stereo not drawn)	none
Cc1cccc(N(CC(=O)Nc2ccccc2Cl)S(C)(=O)=O)c1C	none
CNC(=O)COc1ccc(Nc2nnc(-c3ccc(C)cc3)c3ccccc23)cc1	mHTT CaM bind 67.0!
COc1ccc(CCNC(=O)CCSCc2cccc(Cl)c2)cc1OC	none
C#CC1(O)CCC2C3CCc4cc(O)ccc4C3CCC21C (stereo not drawn)	none
Cn1c(=O)c2c(no[n+]2[O-])c2c(=O)n(-c3ccccc3)c(=O)n(-c3ccccc3)c21	none (no result: mHTT CaM bind)
C=CCn1c(=N)n(CC(O)c2ccc(-c3ccccc3)cc2)c2ccccc21 (stereo not drawn)	mHTT CaM bind 96.3
COc1cc(OC)cc(C(=O)Nc2ccc(F)cc2)c1	none
O=C(COc1ccc(Cl)cc1)NCc1nnc2n1CCCC2	none
COc1cccc(NC(=O)C2OC3OC(C)(C)OC3C3OC(C)(C)OC23)c1 (stereo not drawn)	none
CN(CC#CCC(O)(c1ccccc1)c1ccccc1)Cc1ccccc1	mHTT CaM bind 87
O=C(c1ccc(F)c(F)c1)N1CCC(n2c(-c3ccco3)nc3cccnc32)C1 (stereo not drawn)	mHTT CaM bind 70.7
Cc1[nH]n(-c2cccc(Cl)c2)c(=O)c1C=Nc1ccc([N+](=O)[O-])c([N+](=O)[O-])c1	none
Cc1ccc(NCCNS(=O)(=O)c2cccs2)nn1	none
COc1ccc(OC)c(CN2CCc3nc(Nc4ccc5c(c4)OCCO5)ncc3C2)c1	mHTT CaM bind 50
Cc1cc(Cl)cc2c3c([nH]c12)CCC(NC(=O)CC1CC1)C3 (stereo not drawn)	mHTT CaM bind 90.3
CN(C)/C(=C1/c2cc([N+](=O)[O-])ccc2-c2c1cc([N+](=O)[O-])cc2[N+](=O)[O-])N1CCOCC1	mHTT CaM bind 57
CC(Oc1cc2oc(=O)c3c(c2cc1Cl)CCC3)C(=O)O (stereo not drawn)	none
Nc1ccc(-c2nc3ccccc3n2CCOc2ccccc2)cc1	none
O=c1oc2ccc([N+](=O)[O-])cc2c(O)c1[N+](=O)[O-]	none
Cc1ccc2[nH]c3c(c2c1)CCCC3NCCCO (stereo not drawn)	none
CC(=O)C1=C(O)C(=O)N(C)C1c1ccccc1 (stereo not drawn)	none
CC1=CC(=NS(=O)(=O)c2ccc(Br)cc2)C=C(C)C1=O	mHTT CaM bind 52.0
CC1CCn2c(nc3cc(C(=O)N4CCN(c5ncccn5)CC4)ccc32)C1 (stereo not drawn)	none
COc1cc(/C=C2/C(=O)N(c3ccc(C)cc3)N=C2C)c([N+](=O)[O-])cc1OC	none
CC1(c2ccccc2)CC(C)(C)N(C(=O)CN2C(=O)c3ccccc3C2=O)c2ccccc21 (stereo not drawn)	none
Oc1ccc2ccccc2c1SSc1c(O)ccc2ccccc12	mHTT CaM bind 100
O=[N+]([O-])c1ccc(CNc2ccc3c(c2)CCC3)s1	mHTT CaM bind 84
C[C@@H](c1ccccc1)N1C[C@H](COCc2ccccc2)Oc2cc(N3CC[C@@H](O)C3)ccc2S1(=O)=O	mHTT CaM bind 52.5
Nc1ccc(Nc2ccc(N)cc2S(=O)(=O)O)cc1	mHTT CaM bind 97 (no result: Pf apPOL inh)
O=C(NC(c1ccccc1)C(N=Cc1ccccc1)c1ccccc1)c1ccccc1 (stereo not drawn)	none (no result: mHTT CaM bind)
O=C(Nc1ccccc1C(F)(F)F)N1CCC2(CC1)Nc1cc(F)ccc1-n1cccc12	none
Cc1cc(C)nc(NS(=O)(=O)c2ccc(NC(=O)CSc3cccc4cccnc34)cc2)n1	none
O=C(CC1CCCC1)N1CCN(c2nc(CN3CCOCC3)cs2)CC1	none
CCC(C)c1ccccc1OCC(O)CNC(C)(C)C (stereo not drawn)	none
CCc1cc(-c2onc(C)c2-c2ccc(OC)cc2)c(O)cc1OC	none
NS(=O)(=O)c1ccc(CCNC(=O)c2csc(-c3cc4ccccc4[nH]3)n2)cc1	none
